Over roughly 2,300 sequences, “median log2 fold change of GCK-ALFA target abundance (FLAG IP / Myc IP barcode read proportion)” has its median near 0.095; the lowest 2% begin near -0.47. Many of the other results were omitted from the sample, so the lowest values are more common in it than they were.
B1: LC3A_28_689 (protein)
chain: NYIEELKKKAEEILEEAAAKGEEAYIEIDFERPITPEEVEEIMDKLEEYIKKYKLKKVNIVINILSENQSQETIDTIMDKAEELEKRIPNVTVIIALPEN
B2: LC3A_3_1500 (protein)
chain: LEEAVERLLEALREAGVSEADIAEARELLEKAREYLTEESIEAITETVRRLAHLPPRLVAAAVLTLLETILEKKLNDEEVKEKAELLAETAESFAESDER
B3: LC3A_28_698 (protein)
chain: SRVDEDIERARKIAEEAIAKGEDALIELTIRPDTTAEDVDRILATIRELAEKMSKTGKLYVVVDVESGVDQANIDRIADELDKLMEEIPNLTAVIALDED
B4: LC3A_141_369 (protein)
chain: KTVTLKLELKNSSLDEVIEKMEELEEEVLKAYEELGGGKVKVTVTLTFKNSKTGETTVIKEEFEADKEELEMLLEGVLIEAASYRLTENADITVTVTLEA
B5: LC3A_28_725 (protein)
chain: NELEESIEKALKKAKELAEKGKSDVIEITIPGNATQEDIEKVIKALEEIAEIVKDLESVSIVIDVEGGVKQEHIDKLADKAEEIEKKYPNVTVIIALDED
B6: LC3A_free_0_2099 (protein)
chain: MTTVVEVLGIIDNENDKEAAEAIAEELKKLGKKLSEEKGWKVTVELKKVNGSYVITVTIEGKGMSIEEGLEIADEIADKIERLAKEHGVEVTIYTSVYEE
B7: LC3A_28_944 (protein)
chain: MTIEEEIEKALKEAKEAKAKKEPAVITITVKGDATEEEIEKVIETIKEIAELLKDIKGSAIIVDVEKGVKEEHINKLLDTLDEIEKKYPNISAIMALDED
B8: LC3A_28_943 (protein)
chain: MSIEEDIEAALKEAKEAKKKGEPAVITITVKGTATQEEVDAVIKTIKEIAELLKDIKGSAIIVDIEAGVAQEHVDALMDTLDEIEKKYPNINAIAALDED
B9: LC3A_3_1778 (protein)
chain: ADELIEELLEALREAGKSEETIEAAREVAERLRERGFDEALETFVREMRRLLDVPDDILLDMLEEVLELLETEDLSEEEVIERIEELARLARAEAEIEEL
B10: LC3A_132_256 (protein)
chain: SEELYERFLEEAKELIDKIVDALKAGKDPSPYIKELDELAEEAAEKLSLEELERLVEEAEEYAEERFAERLDPNDPEARRALDIVEMILDSALIEAELRA
B11: LC3A_132_258 (protein)
chain: SEEKKEEFLEKFKELIDKIVEALQAGQDPSPYLKELDELAEEAAEELSLEELEELVEEAEKYARERFAERLDPNDPEARRTLLIVEMILDSALIESELRA
B12: LC3A_28_714 (protein)
chain: SPLEESIKKALEEAKEAAKKGEEAVIEIKVEGEITEEETEKVQKAIEEIAEITKDLKSTTIIVDVDGKVPQEHINKILDKGEEVEKKYPNVTVIFALDEN
B13: LC3A_free_0_2103 (protein)
chain: SVTVVEVVAISKEKWSEEKAKKLKEAAEKLAKELEEKYGMETEVKLEEIDGRQVLTIKAKKEGMSIDEGLEIADYIADHLEEKAKELGVEVEIYESVYEE
B14: LC3A_3_1781 (protein)
chain: AEARIAELLAALEAAGASPETIAAVRAAAEALRARGYEEALATFVEEMRRLLGLPDEIRLAFAQEVLRLIEENDLSEEELTEEIRRLARLARLEAEIEEL
B15: LC3A_free_8_2489 (protein)
chain: KSQELANLASDLLDELEEEVEKKAKELGASELDILDLSLLIGSTIAEAYSLSDESPEKIIEAVREGLEELIERAKEISEELAKKVKELSEKILKELEEKA
B16: LC3A_3_1366 (protein)
chain: MEEKIEELLEYLKKEGKSEETLEAVRKTLEALIEKGYEEAAETFIELMKKLSHLPDELLLDFAKEVLEKVENEDLSEEELIEFIKEEAKIAENEAEIIEL
B17: LC3A_28_772 (protein)
chain: MDIKENAAKAIAEAKAAAAAGEEAVIEIKVPDGATEEDIEIVIKALEEIAEITKDMKSISVVIDVDGGVKQEHLDKLAKAAEEIEEKYPNVTVIIALDEN
B18: LC3A_free_39_2201 (protein)
chain: SEEEFEKYKEELLKLAEKEGEEALKEAKELLKEIEGNVNLAKTVLEEVKRAVEEGADVLELLKELLKLVKELKKEGKSEEEIIKEMKAKADVIINLIPID
B19: LC3A_28_1312 (protein)
chain: SKLKKQFEEAIKEVEAAAAAGEPVVVTIDITAEEAEKELEEILKLLEELAKVASKAPGATIIIDVDEDVKPENLKKIAEKAEELEKKYPNVTVIIAIEDK
B20: LC3A_127_171 (protein)
chain: ELEELLEEALEVAEELSELLEEEDYDFEEIEELTRELLELAKKILELDPRAEDALETAEEMLELLEEMKEADEAEQKELKEHLLMLTEGLIIELLGLQLK
B21: LC3A_free_39_2287 (protein)
chain: SEEELEEAVERLEELLEEIEGVSEEEKEIILEAARESLEMAKAILEALEELRRLGGDVAEAAREIAALIRELRAAGASLEERTAAVIEKARDLVNLIPID
B22: LC3A_132_291 (protein)
chain: QQEKAEELKKEIKEIVEEMKENIDDEEKVRKLLEELEKLMKRAEKELSPELLAEVFEELSELLEELSEEFDEAGKEDLALEADSLAIEAASLALRAKEKI
B23: LC3A_127_206 (protein)
chain: KEKELLKKAEKLAEKAEEAVDKIPKEGEKAREEAIKLLEELAKLLKQIPSLKEALEDTEQAIKLLKETAKLSPAEREETIEQISQIISGILIEIESELLK
B24: LC3A_free_46_2354 (protein)
chain: VEAKIEVDLLHEDEEVLKKAVEAIKEAAKKIAKKYGLKVEIKEKIEKLPDGSYFAEIEITLKGEDKETLEKAVNELINEIDEIAKKYDVAAIISYEIIEK

The binders below were run against MAP1LC3A, Q9H492 (assay: median log2 fold change of GCK-ALFA target abundance (FLAG IP / Myc IP barcode read proportion) (log2 ratio); each designed protein is fused to an ALFA-tag nanobody in HEK293 cells to bring the named protein to FLAG-tagged glucokinase (GCK); Myc marks an untargeted standard; higher = target protein stabilised (more abundant)). Details: target protein: 3xFLAG-MCP-GCK-ALFA reporter; HEK293 landing pad (RPLP).
In short: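 An ALFA-nanobody-fused binder library was recombined into HEK293 landing-pad cells and induced with 2 μg mL^−1 doxycycline. Cells were transfected with a plasmid expressing a FLAG-tagged target and a Myc-tagged standard. After 48 h, lysates underwent anti-FLAG and anti-Myc immunoprecipitation, and circular RNA barcodes were reverse transcribed, amplified and sequenced. Target abundance is the per-binder median log2 ratio of FLAG to Myc barcode read proportions. Barcodes needed ≥10^−7 proportion in both replicates, binders ≥3 barcodes per replicate, and a 10^−6 pseudocount was added; the two replicates were pooled.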

| Binder | median log2 fold change |
| --- | --- |
| B1 | -0.0908 |
| B2 | 0.0772 |
| B3 | -0.304 |
| B4 | -0.618 |
| B5 | 0.164 |
| B6 | -0.379 |
| B7 | -0.897 |
| B8 | -0.355 |
| B9 | -0.0575 |
| B10 | -0.217 |
| B11 | -0.582 |
| B12 | 0.219 |
| B13 | 0.15 |
| B14 | 0.24 |
| B15 | 0.0352 |
| B16 | 0.0931 |
| B17 | 0.202 |
| B18 | 0.451 |
| B19 | -0.0764 |
| B20 | -0.77 |
| B21 | 0.257 |
| B22 | -0.27 |
| B23 | 0.148 |
| B24 | -1.38e-07 |
